# According to PubChem BioAssay AID1851 (National Center for Advancing Translational Sciences (NCATS), 2009):
# Hit rate of the full screen: of about 16,000 compounds, about 5,700 (36%) were called active. About 24% were inconclusive and are not listed. The list shows a part of the results. Values without a mark were called inactive. Calls follow the shape of the dose curve; as a rule, active = well fitted curve in the direction sought with a large enough effect; inconclusive = small, poorly fitted or top-dose-only effect, or effect the other way; inactive = no such curve, though single readings can be large or run the other way.
# Molecular target: Cytochrome P450 1A2 (Homo sapiens) (UniProt P05177)
# Sequence (P05177 whole entry, looked up): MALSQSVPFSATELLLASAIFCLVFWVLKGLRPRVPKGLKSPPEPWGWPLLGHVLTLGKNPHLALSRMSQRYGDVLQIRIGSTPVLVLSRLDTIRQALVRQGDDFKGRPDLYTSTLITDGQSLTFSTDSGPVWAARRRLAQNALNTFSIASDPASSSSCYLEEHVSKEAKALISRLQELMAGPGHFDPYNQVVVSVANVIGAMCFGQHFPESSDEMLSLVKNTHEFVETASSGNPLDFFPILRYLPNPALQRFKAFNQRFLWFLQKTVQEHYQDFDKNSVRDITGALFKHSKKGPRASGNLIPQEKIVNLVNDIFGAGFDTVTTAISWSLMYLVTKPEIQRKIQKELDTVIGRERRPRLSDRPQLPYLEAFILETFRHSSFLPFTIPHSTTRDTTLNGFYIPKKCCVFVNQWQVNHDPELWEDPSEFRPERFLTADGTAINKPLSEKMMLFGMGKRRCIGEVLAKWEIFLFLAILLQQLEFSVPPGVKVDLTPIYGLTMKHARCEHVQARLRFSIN
# Experiment: Cytochrome panel assay with activity outcomes
# Settings: recombinant CYP, pro-luciferin dealkylation, luminescence, p450-cyp1a2; series mostly up to 57.1 µM
# % is scaled to controls: 0 for no effect and ±100 for the full control effect.
Compound,AC50,"activity, negative = inhibition"
Fc1ccc([C@H]2CCNC[C@H]2COc2ccc3c(c2)OCO3)cc1,3.16 µM (active),–
CN1CCC(N(C)C(=O)CCc2nc3ccccc3c(=O)[nH]2)CC1,inactive,–
CCOc1ccc(-n2c(=O)[nH]cc(C(=O)N3CCCc4ccccc43)c2=O)cc1,inactive,–
CN(C)c1ccc(-c2nc3n(n2)C(c2cccnc2)C2=C(CC(C)(C)CC2=O)N3)cc1 (centres undefined),3.16 µM (active),–
O=c1n(CCCN2CCN(c3cccc(Cl)c3)CC2)nc2ccccn12,inactive,–
COc1ccc(C(=O)/C=C2/c3ccccc3CC(C)(C)N2C)cc1,15.8 µM (active),–
COc1cccc2c1OC[C@@H](CO)[C@H]2N(C)C(=O)Nc1ccc(Cl)cc1Cl,inactive,–
CC(C)(C)c1ccc(OCC(=O)NNC(=O)CCc2ccccc2)cc1,inactive,–
CNc1ncnc2ccc(-c3ccccc3OC)cc12,2.51 µM (active),–
COc1ccccc1-c1nc(N(C)C)c2ccccc2n1,0.398 µM (active),–
CCN(CC)CCCNC(=O)C1CCC(=O)N(c2ccc(OC)cc2)C1c1ccc(F)cc1 (centres undefined),inactive,–
C[C@@](N)(Cc1c[nH]c2ccccc12)C(=O)O,–,-11.5% [at 11.4 µM]
COC(=O)CN(c1ccc(OC)cc1)S(=O)(=O)c1c(C)noc1C,inactive,–
CC(=O)OC[C@@H]1O[C@@H](O/N=C2/C[C@@H](O)[C@@H](O)[C@@H]3[C@@H]4C(=O)N(C5CCCCC5)C(=O)[C@H]4CC[C@H]23)[C@H](OC(C)=O)[C@H](OC(C)=O)[C@@H]1OC(C)=O,–,-1.1% [at 11.4 µM]
COc1ccccc1CN1CCCC2(CCN(S(C)(=O)=O)CC2)C1,inactive,–
O=C(O)c1cccnc1Nc1cccc(C(F)(F)F)c1,5.01 µM (active),–
CNC(=O)[C@@H]1O[C@@H](n2cnc3c(NCc4ccc(N)cc4)ncnc32)[C@@H](O)[C@H]1O,inactive,–
O=C(O)CCC(=O)N1CCC[C@H]1C(=O)O,inactive,–
Cc1ccc(Cl)c(Nc2ccccc2C(=O)O)c1Cl,inactive,–
COCCNC(=O)c1ccc2c(c1)nc(C)n2-c1cc(OC)c(OC)c(OC)c1,inactive,–
COc1cccc(-c2cc(C(=O)N/N=C/c3ccc(OC)c(COC(C)=O)c3)c3ccccc3n2)c1,inactive,–
COc1ccc(CNc2ncncc2-c2ccccc2C)c(OC)c1,10 µM (active),–
Cc1nnc(NS(=O)(=O)c2ccc(N)cc2)s1,inactive,–
Cc1cc(C)cc(N(CC(=O)NCCSc2ccccn2)S(=O)(=O)c2ccccc2)c1,inactive,–

Compound,AC50,"activity, negative = inhibition"
O=c1c(-c2cccs2)nc2cncnc2n1Cc1ccccc1,2.51 µM (active),–
CO/N=C1/c2cc(OC)ccc2O[C@@H](c2cccc(OC)c2)[C@H]1O,–,-7.77% [at 11.4 µM]
CNc1nc(-c2ccccc2C)nc2ccccc12,0.501 µM (active),–
Cc1nn(C)cc1C(C(=O)NC1CCCCC1)N(C(=O)Cc1cccs1)c1ccc(C(C)C)cc1 (centres undefined),inactive,–
Cc1ccnc(NS(=O)(=O)c2ccc(N)cc2)n1,inactive,–
Cc1cccc(N/C(N)=N/c2nc(C)cc(C)n2)c1,12.6 µM (active),–
COCC(=O)N1CCC[C@@]2(CCN(Cc3ccc(C#N)cc3)C2)C1,inactive,–
O=c1c(-c2cccs2)nc2cncnc2n1Cc1ccc(F)cc1,2.51 µM (active),–
COC(=O)c1cc2c(ccn2-c2ccc(F)cc2)n1CC(C)C,0.501 µM (active),–
CCC(C)[C@H](NC(=O)Nc1ccc(Oc2ccccc2)cc1)C(=O)O (some centres undefined),inactive,–
Cc1cc(NS(=O)(=O)c2ccc(NC(=O)CN3C(=O)c4ccccc4C3=O)cc2)nc(C)n1,inactive,–
COc1ccc(-n2c(=O)c(-c3cccc(Cl)c3)nc3cncnc32)cc1,1 µM (active),–
COc1ccccc1-c1ccc2ncnc(Nc3ccccc3)c2c1,2.51 µM (active),–
CN(C)C(=O)c1ccc(-c2ccc3ncnc(NCc4cccs4)c3c2)cc1,15.8 µM (active),–
CN1CCN(c2ncc3ncc(=O)n(C[C@H]4CCCO4)c3n2)CC1,10 µM (active),–
CC(C)(O)C#Cc1ccc(C(=O)NCc2cccs2)s1,15.8 µM (active),–
Cc1cc(C(C)(C)C)c(O)c(C)c1CC1=NCCN1,inactive,–
Cc1nc2sccc2c(=O)n1-c1cccc(Cl)c1,11.2 µM (active),–
O=C(Cc1ccccc1[N+](=O)[O-])NCc1ccccc1Cl,inactive,–
O=C(NCCCN1CCCC1=O)c1ccc(CNS(=O)(=O)c2ccc(F)cc2)cc1,inactive,–
CCc1ccc(-c2cc(C(=O)NCc3ccco3)c3ccccc3n2)s1,3.55 µM (active),–
NC1=NC2(CCCCC2)N=C(Nc2ccc(F)cc2F)N1,inactive,–
COc1ccc(CNc2ccnc(-c3cccc(C#N)c3)n2)c(OC)c1,2.51 µM (active),–
CCn1nccc1C(=O)Nc1nc2ccccc2n1CCN1CCCCC1,inactive,–

Compound,AC50,"activity, negative = inhibition"
Nn1c(SCC(=O)N2CCOCC2)nnc1-c1ccccc1Cl,inactive,–
O=C(CSc1nc2ccccc2s1)c1sc2sc3ccccc3[n+]2c1O,5.01 µM (active),–
Cc1nn(C)cc1CNC(=O)CCC(=O)O,inactive,–
COc1cccc(C(C(=O)Nc2ccc(F)cc2)N(C(=O)Cn2nnc3ccccc32)C2CC2)c1 (centres undefined),inactive,–
CCN(CC(=O)Nc1ccc([N+](=O)[O-])cc1OC)c1ccccc1,12.6 µM (active),–
Cc1cc(-c2cc(-c3ccc(Cl)cc3)nc(N)c2C#N)co1,8.91 µM (active),–
Cc1cc(C)c(S(=O)(=O)NNC(=O)C2CCN(Cc3ccccc3)CC2)c(C)c1,inactive,–
Sc1ccc2ccccc2c1CNCc1ccccc1,1.26 µM (active),–
Cc1cccc(CNc2ncncc2-c2ccccc2Cl)c1,3.16 µM (active),–
O=C(COc1ccccc1)Nc1cc(C(F)(F)F)ccc1N1CCCC1,2 µM (active),–
Cc1c(/C=N/NC(=O)c2ccc3c(c2)OCO3)cnn1C,14.1 µM (active),–
CCn1cc(-c2nnnn2-c2ccc(Cl)cc2)c(=O)c2ccccc21,inactive,–
S=c1[nH]nc(CCc2ccccc2)n1Cc1ccccc1,25.1 µM (active),–
COc1ccccc1OCCCOc1ccc([N+](=O)[O-])cc1Cl,2 µM (active),–
COC(=O)CSc1ccc2nnc(-c3ccc(F)cc3)n2n1,1.58 µM (active),–
CCCCCn1c(=O)c(C(=O)c2ccccc2)nc2ccccc21,0.708 µM (active),–
Nc1ccc(C(=O)NCC(=O)O)cc1,inactive,–
COC(=O)c1ccc(C23CC2(C(NP(=O)(c2ccccc2)c2ccccc2)c2ccccc2)C3)cc1 (centres undefined),15.8 µM (active),–
COc1ccc(NC(C)=O)cc1NC(=O)CN1CCN(CC(=O)Nc2ccccc2Cl)CC1,inactive,–
CCN(CC)c1cc(C)c2cc(NC(=O)CNC(C)=O)ccc2n1,inactive,–
COC(=O)c1cc(OC)c(OC)cc1NC(=S)N1CCCCC1,1.58 µM (active),–
CCc1cc2c(NCc3ccco3)ncnc2s1,2.51 µM (active),–
O=C(O)CN(CCN(CC(=O)O)CC(=O)O)CCN(CC(=O)O)CC(=O)O,inactive,–
Nc1c(OCC(=O)O)ccc2cc(S(=O)(=O)O)ccc12,–,-5.41% [at 11.4 µM]

Compound,AC50,"activity, negative = inhibition"
COc1ccc(-c2coc3cc4oc(=O)cc(C)c4cc23)cc1F,2 µM (active),–
CC(=O)Nc1ccc(S(=O)(=O)N=S(C)C)cc1,inactive,–
COc1ccc(CCNC(=O)c2nnn(CC(=O)Nc3ccccc3C)c2N)cc1OC,inactive,–
CC(C)NC(=O)N1CCCC2(CCN(C(=O)c3cc(C(F)(F)F)cc(C(F)(F)F)c3)CC2)C1,inactive,–
O=C(CSc1nc2ccccc2s1)Nc1nccs1,2.24 µM (active),–
Oc1ccc(Cc2cc(Cl)cc(Cl)c2O)cc1Cl,1.58 µM (active),–
CC(C)(C)NS(=O)(=O)c1ccc(NC(=O)NC2CCCCC2)cc1,inactive,–
c1ccc(-c2nc3ccccc3o2)nc1,0.501 µM (active),–
C/C=C1\C(=O)C[C@@H]2[C@@H]3CCC4=CC(=O)CC[C@@]4(C)[C@H]3CC[C@@]12C,inactive,–
Cc1cc(C(C)(C)C)c(OCCCN2CCOCC2)c(C(C)(C)C)c1,–,-17.7% [at 2.29 µM]
Cc1nc(SCC(=O)NCCc2ccc(Cl)cc2)nc(C)c1C,20 µM (active),–
CCCCNc1ccc(C(=O)OCCOCCOCCOCCOCCOCCOCCOCCOCCOC)cc1,inactive,–
O=S(=O)(Nc1ccc(Cc2ccncc2)cc1)c1ccc(Cl)c(Cl)c1,0.126 µM (active),–
COc1cccc(CNCc2ccc(SC)cc2)c1OC,15.8 µM (active),–
CC(C)=NOC[C@@H](O)COCc1ccco1,–,4.83% [at 11.4 µM]
CC1=CC(=O)c2ccccc2C1=O,0.158 µM (active),–
O=C(Nc1nc(-c2ccccc2)cs1)c1cccc([N+](=O)[O-])c1,1.41 µM (active),–
OCCN(CO)CO,–,-9.46% [at 11.4 µM]
Cn1c(=O)c2c3c(sc2n2cnnc12)CCC3,8.91 µM (active),–
NC(=O)CNC(=O)[C@@H]1CC2(CC(c3cccc([N+](=O)[O-])c3)=NO2)CN1C(=O)c1ccccc1 (some centres undefined),inactive,–
O[C@H](C[C@@H]1CCCCN1)c1ccc2c(c1)oc1ccccc12,–,-10.4% [at 2.29 µM]
COC(=O)C[C@@H]1O[C@H]1[C@H](C)[C@@H](OC)C(C)C,–,-6.59% [at 11.4 µM]
